# Assay results reported in the OligoGym collection.
# Molecular target: RNF113A
# Assay: pooled miR-30 sensor sort-seq; sequence = guide strand
# Details: shRNA
# Also: reference of the scale not given here.
row,Sequence,sensor-assay potency score (higher = more potent)
1,TAGCTCGATGCTTCTCTAGTTT,-0.684
2,TTAGCAATCAATTCTTTCGCTG,0.0148
3,TTCGTCGCTACTGCTGCCGCTT,-0.608
4,TAGTTTAGCAATCAATTCTTTC,-0.827
5,TTCGCTGCTCAAGTCGCCGTAA,-0.391
6,TAGATCTTGTCATCCTCCTTGC,0.184
7,ATAGATCTTGTCATCCTCCTTG,0.536
8,TTTTCCTCTTCCTCTTCGCTGC,-0.23
9,TAGCAATCAATTCTTTCGCTGG,0.133
10,TTTTCCGGTCGAACCACAGTGC,-0.536
11,TTTACCACTGTCACGGGTCTTC,-0.541
12,TACTGCTGCCGCTTTCTCCGGG,-0.242

# Molecular target: RNF122
# Assay: as above
# Details: shRNA
row,Sequence,sensor-assay potency score (higher = more potent)
1,TATCCGTATCGCTCACTCTGTG,-0.565
2,TAACTTCTTGGCATCACCTTTA,-0.252
3,ATCCGTATCGCTCACTCTGTGC,-0.963
4,ATATCCGTATCGCTCACTCTGT,-0.868
5,TTTGCTGATAAAATAGCAGCAG,-0.0269
6,TTGCTGATAAAATAGCAGCAGA,-0.908
7,ATAATTGTAACTTCTTGGCATC,-0.737
8,TATAATTGTAACTTCTTGGCAT,0.823
